Source: PubChem BioAssay
DT40 TDP1 CPT: DT40-hTDP1 cell growth loss with CPT; chicken DT40 Tdp1-/-;hTDP1 cells + 20 nM CPT, ATP luminescence, 48 h; Potency, µM (top dose mostly 46.2 µM), for the others: at the top dose activity change, negative = growth inhibition, usual class: inhibitors; actives 12% (n = 420,000); AID 686979; also: nearly all actives have a fitted effect of over 55% in size
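Chicken DT40 Tdp1-/- cells stably complemented with human TDP1 were seeded at 400 cells/well in medium containing 20 nM camptothecin, exposed to pin-transferred compounds, and grown at 37 °C for at least 48 hr. Viability was read as ATP luminescence.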
KB-3-1 tox: KB-3-1 parental cell cytotoxicity; KB-3-1 viability, CellTiter-Glo ATP luminescence, 72 h; Potency, µM (top dose mostly 46.1 µM), hits mostly cytotoxic; actives 1.4% (n = 400,000); AID 1347075; also: nearly all actives have a fitted effect of over 60% in size
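Here the drug-naive KB-3-1 line serves as comparator for MDR sub-line selectivity; cells received compound titrations, 72 h at 37 °C, then CellTiter-Glo readout.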
HT1080 IDH1KD tx: kills HT-1080 cells with IDH1 knockdown. Potency, µM (top dose mostly 46.1 µM), for the others: at the top dose activity, negative = toxicity, most hits filed as cytotoxic. AID 686971. HT-1080 IDH1 knockdown viability, ATP luminescence, 48 h. actives 2% (n = 360,000);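 also: 0% = DMSO wells and -100% = cell-free medium wells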
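After a 2 h attachment period, IDH1KD HT-1080 cells took pin-transferred compound for 48 h at 37 °C; ATP-based luminescence after 10 min room-temperature reagent incubation reported viability.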
TDP1 cell noCPT: qHTS for Inhibitors of human tyrosyl-DNA phosphodiesterase 1 (TDP1): qHTS in cells in absence of CPT | DT40 Tdp1-/- hTDP1 cells, no CPT, ATP luminescence, 48 h | Potency, µM (series often up to 46.2 µM), for inactives: top-dose activity change, negative = growth inhibition, usual class: inhibitors | actives 15% (n = 420,000) | AID 686978, 2013; also: nearly all actives have a fitted effect of over 55% in size
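Growth kinetics read by CellTiter-Glo luminescence after ≥48 hr at 37 °C. Cells: DT40 Tdp1-/- stably carrying human TDP1, 400 per well, compound exposure in the absence of CPT (DMSO vehicle).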
KB-V1 cytotox: KB-V1 MDR subline cytotoxicity | AID 1347076 | actives 3.4% (n = 400,000) | Potency, µM (doses to about 46.1 µM), most hits filed as cytotoxic | KB-V1 MDR cells viability, CellTiter-Glo, 72 h; also: nearly all actives have a fitted effect of over 60% in size
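Readout: CellTiter-Glo luminescence, 10 min after addition. Cells: KB-V1 MDR subline, 72 h at 37 degrees C with compound. Analysis: corrected, normalized data fitted to concentration-effect curves.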
HT1080NT lethal: kills 2HG-producing HT-1080-NT fibrosarcoma cells; AID 686970; Potency, µM (top dose mostly 46.1 µM), without a hit: at the top dose activity, negative = less viability, actives largely listed as cytotoxic; actives 1.6% (n = 360,000); HT-1080-NT fibrosarcoma viability, CellTiter-Glo ATP luminescence, 48 h;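 also: NT is the 2HG producing partner of a matched IDH1 knockdown line; 0% = DMSO-treated cells and -100% = media-only wells without cells; nearly all actives have a fitted effect of over 55% in size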
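HT-1080-NT fibrosarcoma cells (2HG-overproducing), 750 cells/well in RPMI with 5% FBS, dosed after 2 h and incubated 48 h at 37C. CellTiter-Glo luminescence normalized to DMSO and no-cell wells; concentration-response curves fitted and classed.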
Starred values were filed as active, the others as inactive; i = inactive; ? = inconclusive; . = no result shown; [ ] = another dose, or the depositor's remark. An excerpt weighted towards active compounds, which were near 19% of everything screened. Calls follow the shape of the dose curve; as a rule, active = well fitted curve in the direction sought with a large enough effect; inconclusive = small, poorly fitted or top-dose-only effect, or another doubt; inactive = no such curve, though single readings can be large; an effect the other way counts as inactive or inconclusive. Unless noted, % is scaled to controls: 0 for no effect and ±100 for the full control effect; potency is read from the fitted curve at half-maximal effect.

SMILES	DT40 TDP1 CPT	KB-3-1 tox	HT1080 IDH1KD tx	TDP1 cell noCPT	KB-V1 cytotox	HT1080NT lethal
COc1ccc(-n2c(-c3ccccc3F)nc3c(cnn3-c3ccc(C)cc3)c2=O)cc1	21µM*	.	.	13µM*	.	.
CC(C)(C)NC(=O)C(c1ccncc1)N(Cc1cccs1)C(=O)Cn1nnc(-c2ccc(F)cc2)n1 (centres undefined)	?	i	?	-20%	i	?
Cc1cc2c(c(-c3ccc(Cl)cc3)c1)OC(CNC(=O)Cc1c(C)noc1C)C2 (centres undefined)	0%[9.04 µM]	.	.	-18%	.	.
O=S(=O)(NCc1ccc(F)cc1)c1ccc2[nH]c3c(c2c1)CCCCC3	?	i	.	?	i	.
Cc1cccc(C)c1NC(=O)CN(Cc1ccc(Br)cc1)S(=O)(=O)c1ccccc1	?	i	.	15µM*	i	.
COc1ccc(-n2cnc3cc(NC(=O)c4ccco4)ccc32)cc1	?	?	-15%	-27%	16µM*	13%
CCC1CCC(C(=O)NC(CCSC)C(=O)NCCN(CC(C)C)CC(C)C)CC1 (centres undefined)	?	i	4%	?	i	0%
C[C@@H]1COC(=O)[C@@H](Cc2ccc(F)cc2)C/C=C\C[C@@H](CC(=O)NCCO)C(=O)N1	1%	i	6%	7%	i	1%
CC1(c2nnnn2Cc2ccccc2)CCC(=O)N1Cc1cccnc1 (centres undefined)	-7%	i	14%	-9%	i	15%
CCOC(=O)c1c(NC(=O)CN2CCN(C(=O)c3ccco3)CC2)sc(C(N)=O)c1C	-28%	i	-4%	18µM*	i	-1%
Cc1ccc(C2Nc3ccccc3C(=O)N2Cc2ccco2)cc1 (centres undefined)	18µM*	?	?	?	?	?
CN(Cc1ccccc1)S(=O)(=O)c1ccc(N2CCCC2=O)cc1	?	i	6%	?	i	1%
C[C@H](NC(=O)[C@@H]1CCCN1C(=O)[C@@H]1CCCN1)c1ccccc1	1%	i	0%	-9%	i	2%
CCCCCCCCN1[C@@H](CC(=O)O)c2cc(C(F)(F)F)ccc2S1(=O)=O	?	i	-14%	?	i	-8%
COc1cc(CC(=O)Nc2ccc3nc(SC)sc3c2)cc(OC)c1OC	?	i	3%	21µM*	?	-5%
Cc1cccc(-c2noc(CN(C(=O)c3ccc(C)c(C)c3)C(C)C)n2)c1	5.2µM*	?	.	3.7µM*	?	.
Cc1ccc(C(=O)c2oc3ccc(Cl)cc3c2NC(=O)CN2CCN(C)CC2)cc1	?	i	5%	21µM*	i	13%
COC(=O)[C@@]12CCCN1[C@H](c1ccc(-c3ccc(Cl)c(Cl)c3)c(OC)c1)[C@H]1C(=O)N(C)C(=O)[C@H]12	13µM*	i	-29%	23µM*	?	?
CCN(CC)C(=O)CSc1cn(CC(=O)N2CCCCCC2)c2ccccc12	?	.	.	-27%	.	.
CCC(C)c1ccc(-c2cc(C(=O)OCC(=O)Nc3cc(C)on3)c3ccccc3n2)cc1 (centres undefined)	?	i	-23%	16µM*	i	-1%
CCCC1=C(C(=O)OCC)C(c2c(C)nn(-c3ccccc3)c2Cl)C(C#N)=C(N)O1 (centres undefined)	?	i	0%	21µM*	i	-2%
Cc1ccccc1OCC(O)CNC1CCCC1 (centres undefined)	-1%	i	-1%	-6%	i	-8%
Oc1ccc(Br)cc1-c1cc(-c2ccccc2)n[nH]1	?	i	21µM*	?	i	29µM*
O=C(c1cccc(S(=O)(=O)N2CCOCC2)c1)N1CCN(c2ncccn2)CC1	0%	i	7%	-6%	i	6%
Clc1ccc(Nc2nc(-c3cccnc3)cs2)cc1	-14%	i	-5%	?	i	-7%
